Laboratory results from the supplement of paper PMC6411743.
± gives the standard deviation of the averaged measurements. The full data set covers some 5,400 targets. This sample favours those with the largest changes.

Compound: Nc1nc2c(ncn2[C@@H]2O[C@H](COP(=O)(O)OP(=O)(O)OP(=O)(O)O)[C@@H](O)[C@H]2O)c(=O)[nH]1 [guanosine triphosphate]
Experiment: NP40-soluble protein abundance relative to vehicle (solubility fold change) (ratio); higher = more soluble protein in presence of GTP
Procedure, shortened: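 Data come from three independent experiments in which Dounce-homogenised Jurkat crude lysate was treated at eight concentrations from 0.1 to 10 mM. Treatment ran 10 min at room temperature and then 3 min at 37 °C, after which 0.8% NP40 and benzonase were added for 60 min at 4 °C before ultracentrifugation. The supernatant underwent TMT labelling and LC-MS/MS, and vsn-normalised intensities were expressed as fold change against the detergent-processed vehicle in each replicate.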

Chain of UniProt P20936 (P20936 whole entry, one chain of several): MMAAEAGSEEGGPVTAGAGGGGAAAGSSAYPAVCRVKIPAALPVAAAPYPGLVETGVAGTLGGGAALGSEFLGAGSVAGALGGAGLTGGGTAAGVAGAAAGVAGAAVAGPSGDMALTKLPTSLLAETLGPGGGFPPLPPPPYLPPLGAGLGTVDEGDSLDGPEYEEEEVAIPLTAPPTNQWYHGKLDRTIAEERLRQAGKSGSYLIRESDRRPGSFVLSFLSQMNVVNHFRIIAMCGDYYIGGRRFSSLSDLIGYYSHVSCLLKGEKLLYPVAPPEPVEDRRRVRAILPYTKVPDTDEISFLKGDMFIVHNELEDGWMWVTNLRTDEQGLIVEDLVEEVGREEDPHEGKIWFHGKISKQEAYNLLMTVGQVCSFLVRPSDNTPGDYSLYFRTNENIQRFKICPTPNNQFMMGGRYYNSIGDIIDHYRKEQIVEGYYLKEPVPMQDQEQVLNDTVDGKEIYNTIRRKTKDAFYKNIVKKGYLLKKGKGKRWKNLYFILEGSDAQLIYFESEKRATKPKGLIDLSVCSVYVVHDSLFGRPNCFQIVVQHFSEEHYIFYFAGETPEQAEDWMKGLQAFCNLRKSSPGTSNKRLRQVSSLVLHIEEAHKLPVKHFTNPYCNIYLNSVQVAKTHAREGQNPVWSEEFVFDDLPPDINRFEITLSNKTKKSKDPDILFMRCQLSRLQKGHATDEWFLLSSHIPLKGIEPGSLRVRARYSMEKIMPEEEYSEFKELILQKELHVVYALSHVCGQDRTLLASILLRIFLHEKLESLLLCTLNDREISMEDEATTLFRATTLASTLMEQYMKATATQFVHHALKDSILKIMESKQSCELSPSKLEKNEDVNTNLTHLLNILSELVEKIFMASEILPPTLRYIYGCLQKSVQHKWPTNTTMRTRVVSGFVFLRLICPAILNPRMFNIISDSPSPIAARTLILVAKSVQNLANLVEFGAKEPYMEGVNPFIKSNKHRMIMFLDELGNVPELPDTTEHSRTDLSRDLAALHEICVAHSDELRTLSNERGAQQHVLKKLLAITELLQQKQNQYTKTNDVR
Chain of UniProt B0I1T2 (B0I1T2 whole entry): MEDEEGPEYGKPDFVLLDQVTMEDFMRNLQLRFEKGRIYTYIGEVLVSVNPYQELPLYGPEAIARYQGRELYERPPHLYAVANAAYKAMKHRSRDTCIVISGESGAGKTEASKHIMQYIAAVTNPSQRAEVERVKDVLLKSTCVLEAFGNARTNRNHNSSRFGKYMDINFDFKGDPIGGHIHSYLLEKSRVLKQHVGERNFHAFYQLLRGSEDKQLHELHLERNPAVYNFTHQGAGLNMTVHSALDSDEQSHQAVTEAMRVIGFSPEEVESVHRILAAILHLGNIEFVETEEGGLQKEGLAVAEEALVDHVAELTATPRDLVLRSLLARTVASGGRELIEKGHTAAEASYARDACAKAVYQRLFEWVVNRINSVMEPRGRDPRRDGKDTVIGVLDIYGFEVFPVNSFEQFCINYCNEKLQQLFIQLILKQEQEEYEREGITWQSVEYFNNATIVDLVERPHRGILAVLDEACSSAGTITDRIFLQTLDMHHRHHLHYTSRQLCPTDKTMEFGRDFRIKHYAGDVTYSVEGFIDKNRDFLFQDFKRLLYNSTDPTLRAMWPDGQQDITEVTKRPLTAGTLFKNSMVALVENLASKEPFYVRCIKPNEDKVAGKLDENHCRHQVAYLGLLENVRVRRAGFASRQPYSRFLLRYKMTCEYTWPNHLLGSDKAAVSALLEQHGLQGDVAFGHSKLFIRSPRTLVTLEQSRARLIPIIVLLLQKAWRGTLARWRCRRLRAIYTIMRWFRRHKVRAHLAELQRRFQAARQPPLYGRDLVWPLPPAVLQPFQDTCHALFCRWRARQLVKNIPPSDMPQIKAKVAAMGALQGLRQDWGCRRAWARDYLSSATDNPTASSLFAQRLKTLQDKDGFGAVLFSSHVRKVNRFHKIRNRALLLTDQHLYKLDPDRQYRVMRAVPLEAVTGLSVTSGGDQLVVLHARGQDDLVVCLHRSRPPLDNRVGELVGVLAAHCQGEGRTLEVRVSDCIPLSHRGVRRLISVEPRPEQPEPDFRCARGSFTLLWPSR
Chain of UniProt Q15005 (Q15005 whole entry, one chain of several): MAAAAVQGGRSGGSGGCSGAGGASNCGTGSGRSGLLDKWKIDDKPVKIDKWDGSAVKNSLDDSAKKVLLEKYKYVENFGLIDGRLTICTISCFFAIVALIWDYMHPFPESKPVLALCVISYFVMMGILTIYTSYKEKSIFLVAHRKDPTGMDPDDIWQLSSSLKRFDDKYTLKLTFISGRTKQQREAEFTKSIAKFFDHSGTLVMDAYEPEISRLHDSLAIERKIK
Chain of UniProt P51957 (P51957 whole entry, looked up, one chain of several): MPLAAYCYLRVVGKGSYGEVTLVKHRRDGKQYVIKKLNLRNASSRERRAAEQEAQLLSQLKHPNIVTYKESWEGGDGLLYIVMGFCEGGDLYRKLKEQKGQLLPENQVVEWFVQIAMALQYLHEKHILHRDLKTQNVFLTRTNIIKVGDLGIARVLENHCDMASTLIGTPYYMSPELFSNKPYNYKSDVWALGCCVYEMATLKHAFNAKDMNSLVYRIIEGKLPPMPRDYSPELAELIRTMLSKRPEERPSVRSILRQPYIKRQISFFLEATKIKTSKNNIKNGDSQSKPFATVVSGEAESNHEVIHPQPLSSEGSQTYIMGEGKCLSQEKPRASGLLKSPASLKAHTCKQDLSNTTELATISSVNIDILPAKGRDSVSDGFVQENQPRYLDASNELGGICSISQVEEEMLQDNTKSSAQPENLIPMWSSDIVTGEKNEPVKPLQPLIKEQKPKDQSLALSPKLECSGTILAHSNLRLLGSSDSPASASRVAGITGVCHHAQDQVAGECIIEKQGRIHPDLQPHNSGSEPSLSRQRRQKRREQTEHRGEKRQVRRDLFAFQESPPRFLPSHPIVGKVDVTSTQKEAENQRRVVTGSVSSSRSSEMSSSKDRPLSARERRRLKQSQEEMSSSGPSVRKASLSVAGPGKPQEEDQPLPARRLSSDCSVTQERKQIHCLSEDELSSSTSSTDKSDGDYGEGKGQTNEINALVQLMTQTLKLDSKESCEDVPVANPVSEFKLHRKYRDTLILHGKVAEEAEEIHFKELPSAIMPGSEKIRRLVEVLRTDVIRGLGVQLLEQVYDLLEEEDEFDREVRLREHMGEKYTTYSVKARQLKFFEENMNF
Chain of UniProt Q96B45 (Q96B45 whole entry, looked up, one chain of several): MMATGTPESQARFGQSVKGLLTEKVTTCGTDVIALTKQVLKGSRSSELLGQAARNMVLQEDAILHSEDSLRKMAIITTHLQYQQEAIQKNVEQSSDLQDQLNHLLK
Chain of UniProt O94880 (O94880 whole entry, one chain of several): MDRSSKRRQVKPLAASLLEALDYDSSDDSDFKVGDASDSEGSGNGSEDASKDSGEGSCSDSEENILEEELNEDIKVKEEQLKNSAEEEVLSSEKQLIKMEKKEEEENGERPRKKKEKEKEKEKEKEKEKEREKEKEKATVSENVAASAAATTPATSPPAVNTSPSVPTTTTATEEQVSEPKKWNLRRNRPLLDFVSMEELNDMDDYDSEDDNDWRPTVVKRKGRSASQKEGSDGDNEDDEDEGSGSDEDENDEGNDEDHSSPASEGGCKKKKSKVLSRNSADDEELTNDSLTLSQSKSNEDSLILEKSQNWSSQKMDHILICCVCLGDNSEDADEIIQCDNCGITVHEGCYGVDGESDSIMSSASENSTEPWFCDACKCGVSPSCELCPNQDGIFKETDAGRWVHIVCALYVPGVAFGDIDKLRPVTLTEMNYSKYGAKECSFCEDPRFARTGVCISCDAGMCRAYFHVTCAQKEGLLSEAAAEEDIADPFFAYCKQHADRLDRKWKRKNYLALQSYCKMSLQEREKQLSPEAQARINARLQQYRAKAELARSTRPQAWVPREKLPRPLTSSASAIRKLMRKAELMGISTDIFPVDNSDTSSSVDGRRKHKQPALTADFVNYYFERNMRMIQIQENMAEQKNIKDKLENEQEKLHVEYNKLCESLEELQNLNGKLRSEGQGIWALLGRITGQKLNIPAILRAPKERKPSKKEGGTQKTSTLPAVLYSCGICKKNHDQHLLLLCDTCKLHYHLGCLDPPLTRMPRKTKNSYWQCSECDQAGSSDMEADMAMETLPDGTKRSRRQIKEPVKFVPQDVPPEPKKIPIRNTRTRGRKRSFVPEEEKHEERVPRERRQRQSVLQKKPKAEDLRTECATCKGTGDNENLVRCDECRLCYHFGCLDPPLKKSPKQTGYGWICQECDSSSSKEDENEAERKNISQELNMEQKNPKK
Chain of UniProt P11802 (P11802 whole entry, one chain of several): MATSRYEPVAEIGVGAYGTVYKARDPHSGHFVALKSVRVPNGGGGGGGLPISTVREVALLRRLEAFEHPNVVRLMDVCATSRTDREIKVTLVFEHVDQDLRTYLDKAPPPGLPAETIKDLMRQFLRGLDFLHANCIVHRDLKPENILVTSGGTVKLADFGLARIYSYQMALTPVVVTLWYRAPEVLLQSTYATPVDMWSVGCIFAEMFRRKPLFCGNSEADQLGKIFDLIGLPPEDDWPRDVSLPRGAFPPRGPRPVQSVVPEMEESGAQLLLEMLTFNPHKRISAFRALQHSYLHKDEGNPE
Chain of UniProt Q9H0W9 (Q9H0W9 whole entry, one chain of several): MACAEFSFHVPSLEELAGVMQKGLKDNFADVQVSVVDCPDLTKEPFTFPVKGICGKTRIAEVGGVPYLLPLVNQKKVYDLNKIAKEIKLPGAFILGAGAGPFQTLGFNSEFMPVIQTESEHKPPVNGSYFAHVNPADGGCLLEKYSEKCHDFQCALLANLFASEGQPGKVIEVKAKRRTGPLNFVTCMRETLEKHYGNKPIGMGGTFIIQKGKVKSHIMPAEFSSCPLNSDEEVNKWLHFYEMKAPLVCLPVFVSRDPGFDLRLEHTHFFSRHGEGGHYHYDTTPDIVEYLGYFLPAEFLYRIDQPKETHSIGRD
Chain of UniProt P09234 (P09234 whole entry, one chain of several): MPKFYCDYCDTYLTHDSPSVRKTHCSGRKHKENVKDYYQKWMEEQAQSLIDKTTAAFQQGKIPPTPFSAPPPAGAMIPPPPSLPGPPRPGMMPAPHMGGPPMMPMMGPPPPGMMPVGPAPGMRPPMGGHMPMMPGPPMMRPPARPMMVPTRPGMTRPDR

Target	NP40-soluble protein abundance (concentration: 0.1mM)	NP40-soluble protein abundance (concentration: 0.5mM)	NP40-soluble protein abundance (concentration: 1mM)	NP40-soluble protein abundance (concentration: 2mM)	NP40-soluble protein abundance (concentration: 4mM)	NP40-soluble protein abundance (concentration: 6mM)	NP40-soluble protein abundance (concentration: 8mM)	NP40-soluble protein abundance (concentration: 10mM)
F8VTV8|F8VWX7|F8VYH9|P11802 (UniProt P11802)	0.977 ± 0.13	1.06 ± 0.048	0.999 ± 0.041	1.05 ± 0.071	1.06 ± 0.056	1.02 ± 0.049	0.995 ± 0.04	0.973 ± 0.015
A0A5E8|Q99501|C9JFI0 (UniProt Q99501)	1.12 ± 0.09	1.17 ± 0.18	1.21 ± 0.1	1.3 ± 0.15	1.3 ± 0.086	1.37 ± 0.075	1.46 ± 0.035	1.38 ± 0.078
A0A0U1RRH6|O94880|O94880-2 (UniProt O94880)	1.05 ± 0.095	1.07 ± 0.14	1.15 ± 0.12	1.16 ± 0.065	1.34 ± 0.12	1.46 ± 0.096	1.65 ± 0.25	1.78 ± 0.25
A6NJD9|A8MVT4|A8MYK1|Q16540 (UniProt Q16540)	1.06 ± 0.1	1.11 ± 0.23	1.28 ± 0.22	1.29 ± 0.31	1.36 ± 0.41	1.14 ± 0.35	1.19 ± 0.32	1.2 ± 0.37
A0A0A6YYH1|H0YLI7|P59780|Q7Z6K5-2 (UniProt Q7Z6K5+P59780+H0YLI7)	1.04 ± 0.012	1.07 ± 0.045	1.06 ± 0.099	1.03 ± 0.044	0.986 ± 0.04	1.01 ± 0.076	0.989 ± 0.017	0.992 ± 0.049
A0A087WTT6|P62273|P62273-2 (UniProt P62273)	0.92 ± 0.14	0.977 ± 0.14	1.16 ± 0.29	1.1 ± 0.19	0.953 ± 0.29	0.957 ± 0.27	0.663 ± 0.15	0.939 ± 0.29
A0A0U1RR32|A0A0U1RRH7|P04908|P0C0S8|P20671|Q6FI13|Q7L7L0|Q93077|Q96KK5|Q99878 (UniProt Q99878+Q7L7L0+Q6FI13+Q93077+P20671+P0C0S8+Q96KK5+P04908)	1.01 ± 0.11	0.7204 ± 0.0051	1.26 ± 0.37	1.24 ± 0.024	1.76 ± 0.48	1.92 ± 0.49	1.4 ± 0.53	2.39 ± 1.2
A0A087WT99|Q9H0W9|Q9H0W9-2|E9PPB5|E9PQS1 (UniProt Q9H0W9)	0.993 ± 0.094	0.942 ± 0.069	0.925 ± 0.048	0.899 ± 0.068	0.872 ± 0.058	0.897 ± 0.087	0.901 ± 0.11	0.848 ± 0.053
MYO1G (UniProt B0I1T2)	1.12 ± 0.027	1.47 ± 0.26	1.95 ± 0.34	2.5 ± 0.51	2.75 ± 0.45	2.67 ± 0.49	2.58 ± 0.3	2.35 ± 0.31
A0A0A0MRR7|P09234 (UniProt P09234)	1.06 ± 0.017	1.19 ± 0.068	1.25 ± 0.068	1.36 ± 0.052	1.33 ± 0.11	1.56 ± 0.097	1.71 ± 0.2	1.82 ± 0.24
E9PGC0|P20936|P20936-2|P20936-4 (UniProt P20936)	1.05 ± 0.069	1.04 ± 0.091	1.02 ± 0.11	0.997 ± 0.072	0.909 ± 0.027	0.931 ± 0.032	0.961 ± 0.048	0.899 ± 0.031
E7EX48|P51957|P51957-3 (UniProt P51957)	1.01 ± 0.097	0.987 ± 0.21	0.961 ± 0.21	1.01 ± 0.2	0.986 ± 0.21	0.957 ± 0.23	0.985 ± 0.25	1.06 ± 0.25
A8MXF6|B7ZBD5|Q9UBK7|Q9UBK7-2|Q9UBK7-3|Q9UNT1|Q9UNT1-2|Q9UNT1-3 (UniProt Q9UNT1+Q9UBK7+B7ZBD5+A8MXF6)	1.03 ± 0.038	1.03 ± 0.035	1.02 ± 0.032	1.01 ± 0.084	0.947 ± 0.046	0.955 ± 0.071	0.949 ± 0.053	0.94158 ± 0.00038
SMCHD1 (UniProt A6NHR9)	1.05 ± 0.04	1.06 ± 0.055	0.999 ± 0.029	1.03 ± 0.07	1.04 ± 0.056	1.04 ± 0.043	1.02 ± 0.051	1.01 ± 0.098
A0A0B4J1R7|Q96B45 (UniProt Q96B45)	0.918 ± 0.15	0.977 ± 0.18	1.02 ± 0.17	1.09 ± 0.11	1.09 ± 0.24	1 ± 0.19	1.02 ± 0.12	1.06 ± 0.18
UniProt A5PLN9|A5PLN9-2|A5PLN9-4|A5PLN9-5	1.02 ± 0.078	1.04 ± 0.052	0.99 ± 0.041	0.954 ± 0.05	0.969 ± 0.073	0.951 ± 0.041	0.965 ± 0.014	0.904 ± 0.014
A0A087WUC6|E9PI68|Q15005|E9PL01 (UniProt Q15005)	0.955 ± 0.026	0.955 ± 0.018	0.899 ± 0.025	0.882 ± 0.05	0.858 ± 0.041	0.881 ± 0.045	0.859 ± 0.055	0.843 ± 0.061
